Mtb BioA inh: blocks M. tuberculosis BioA enzyme activity. purified M. tuberculosis BioA enzyme, plate reader. inhibition, % at 9.99 µM. hit rate 0.096% among 360,000. AID 602481; in the data active means inhibition above about 40%
FadD28 binding: M. tuberculosis FadD28 bisubstrate binding inhibition | inhibition, % at 12.5 µM | hit rate 0.22% among 360,000 | FadD28 bisubstrate probe binding, fluorescence polarization | AID 588549; in the data active means inhibition above about 8.5%, passing the limit was not always enough
GDH-TPI counter-1: inhibits GDH-TPI coupling enzymes, artifact for Mtb FBA screen; GDH-TPI coupled enzyme counterscreen, NADH absorbance; inhibition, % at 4.8 µM; hit rate 1.2% among 360,000; AID 588335; in the data active means inhibition above about 30%;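 further: 0% = DMSO wells and 100% = wells lacking the enzyme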
Mtb FBA inh: Mtb fructose-bisphosphate aldolase inhibition. P9WQA3. inhibition, % at 1 µM. purified M. tuberculosis FBA, fluorescence read-out. hit rate 2.3% among 360,000;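 further: 0% = vehicle and 100% = reference inhibitor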
Target sequence (P9WQA3 whole entry, looked up): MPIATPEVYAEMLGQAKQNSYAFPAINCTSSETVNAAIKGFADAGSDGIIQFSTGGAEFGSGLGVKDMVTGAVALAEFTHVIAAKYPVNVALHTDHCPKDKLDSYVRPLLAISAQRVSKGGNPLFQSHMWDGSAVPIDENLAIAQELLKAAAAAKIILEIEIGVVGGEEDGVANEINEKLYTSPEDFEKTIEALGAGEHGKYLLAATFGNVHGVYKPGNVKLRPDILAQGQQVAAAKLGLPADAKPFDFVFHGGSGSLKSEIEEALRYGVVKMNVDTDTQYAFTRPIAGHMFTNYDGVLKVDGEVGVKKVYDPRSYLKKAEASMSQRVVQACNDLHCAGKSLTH
Mtb hypoxia inh: inhibitors of hypoxia-regulated fluorescent reporter in Mycobacterium tuberculosis; hit rate 0.1% among 300,000; M. tuberculosis hypoxia-regulated fluorescent reporter, fluorescence; AID 1159583; fluorescence inhibition, % (test concentration not listed); in the data active means fluorescence inhibition mostly above about 23%, no sharp cut-off; inactive means mostly below about 17%
Mtb FBA inh conf: Mtb FBA inhibition, confirmed; shares compounds with Mtb FBA inh; purified M. tuberculosis FBA, fluorescence read-out; inhibition, % at 1 µM; hit rate 78% among 5,600; AID 651616;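 further: 0% = vehicle wells and 100% = reference inhibitor wells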
GDH-TPI counter-2: counter-screen for M. tuberculosis FBA inhibitors: GDH-TPI coupled enzyme inhibition; GDH-TPI coupled enzyme counterscreen, fluorescence; hit rate 81% among 5,600; inhibition, % at 1 µM; shares compounds with Mtb FBA inh; in the data active means inhibition above about 10%
* marks the source's active call; other numbers are inactive results. A selection: hits, their analogues and other compounds. The true share with any hit is near 2.9%. Unless noted, no stated cut-off is given here; in the data, active means inhibition above about 27%; inactive means the rest.

How did CC(=O)NC(=O)c1ccc(-c2ccc(Cl)cc2)o1 do in these assays?
Mtb BioA inh: -2; FadD28 binding: -2; GDH-TPI counter-1: 21; Mtb FBA inh: 78*; Mtb hypoxia inh: 3; Mtb FBA inh conf: 46*; GDH-TPI counter-2: 56*

How did O=C(NCC1CC1)c1ccc2c3n(nc2c1)-c1ccc(Cl)cc1CO3 do in these assays?
Mtb BioA inh: -2; FadD28 binding: 2; GDH-TPI counter-1: 0; Mtb FBA inh: 1; Mtb hypoxia inh: 9

Results for CCc1cc(=O)oc2cc(OCC(=O)N3CCC[C@H]3C(=O)O)ccc12 ?
Mtb BioA inh: -2; FadD28 binding: 1; GDH-TPI counter-1: 15; Mtb FBA inh: 35*; Mtb FBA inh conf: active; GDH-TPI counter-2: active

How did CC(=O)Oc1ccc(C(=O)Nc2ccc3c(c2)C(=O)N(CCC(=O)O)C3=O)cc1 do in these assays?
Mtb BioA inh: 0; FadD28 binding: -4; GDH-TPI counter-1: 23; Mtb FBA inh: 47*; Mtb hypoxia inh: 11; Mtb FBA inh conf: 132*; GDH-TPI counter-2: 110*

How did CC(C)(C)c1cc(NCCCn2ccnc2)n2ncc(-c3ccc(Cl)cc3)c2n1 do in these assays?
FadD28 binding: -3; GDH-TPI counter-1: 14; Mtb FBA inh: 61*; Mtb hypoxia inh: 5; Mtb FBA inh conf: 60*; GDH-TPI counter-2: 41*

Results for Cc1noc(C)c1S(=O)(=O)Nc1cccc2c1O[C@H](CN(C)S(=O)(=O)c1cccs1)[C@H](C)CN([C@@H](C)CO)C2=O ?
Mtb BioA inh: 0

How did O=C(O)c1cccc(Cn2c(Cl)c(C=NNC(=O)c3ccc(O)cc3)sc2=O)c1 do in these assays?
Mtb hypoxia inh: 13

Results for CCC(C)NC(=O)Cc1cn(C)c2ccccc12 (stereo not given) ?
Mtb BioA inh: -1; FadD28 binding: -4; GDH-TPI counter-1: -7; Mtb FBA inh: 102*; Mtb hypoxia inh: 14; Mtb FBA inh conf: 9; GDH-TPI counter-2: -3

Results for CC(=O)Nc1ccccc1NS(=O)(=O)c1cccc([N+](=O)[O-])c1 ?
FadD28 binding: 1; GDH-TPI counter-1: 5; Mtb FBA inh: 99*; Mtb hypoxia inh: 7; Mtb FBA inh conf: active; GDH-TPI counter-2: 175*

How did O=C(COc1ccc2c(c1)oc(=O)c1ccccc12)NC(Cc1ccc(Cl)cc1)C(=O)O (stereo not given) do in these assays?
Mtb BioA inh: 1; FadD28 binding: -11; GDH-TPI counter-1: 13; Mtb FBA inh: 74*; Mtb FBA inh conf: 186*; GDH-TPI counter-2: 132*

What do the screens show for `O=C1NN=C2CCCCCCC12` (stereo not given)?
Mtb BioA inh: -1; FadD28 binding: -1; GDH-TPI counter-1: 11; Mtb FBA inh: 29*; Mtb FBA inh conf: 85*; GDH-TPI counter-2: 70*

What do the screens show for `CCCCCCSc1cc(-c2nc3cc(C)ccn3c2NCCCC)ccc1OC`?
Mtb BioA inh: -2; FadD28 binding: -2; GDH-TPI counter-1: 15; Mtb FBA inh: 12

Results for CCCN1CCC(=O)N(C(CN=[N+]=[N-])CC(C)C)CC1 (stereo not given) ?
Mtb hypoxia inh: -1

Results for COc1ccc(S(=O)(=O)Nc2nc3ccccc3nc2Nc2cccc(C(=O)O)c2)cc1 ?
Mtb BioA inh: -1; FadD28 binding: inconclusive; GDH-TPI counter-1: 38*; Mtb FBA inh: 32*; Mtb hypoxia inh: -3; Mtb FBA inh conf: active; GDH-TPI counter-2: active

What do the screens show for `CN(C)CCCNc1cc(-c2ccccc2)nc2cc(-c3cccc(F)c3)nn12`?
Mtb BioA inh: 0; FadD28 binding: -8; GDH-TPI counter-1: -1; Mtb FBA inh: 78*; Mtb FBA inh conf: 78*; GDH-TPI counter-2: 61*

Results for CCOC(=O)c1ccc(N2C=C(C(=O)OC)C(c3cccc(O)c3)C(C(=O)OC)=C2)cc1 ?
FadD28 binding: -1; GDH-TPI counter-1: 7; Mtb FBA inh: 111*; Mtb hypoxia inh: 3; Mtb FBA inh conf: 97*; GDH-TPI counter-2: 81*

How did CCCC(=O)NC(=S)Nc1cc(-c2nc3ncccc3o2)ccc1C do in these assays?
FadD28 binding: -1; GDH-TPI counter-1: 1; Mtb FBA inh: -1; Mtb hypoxia inh: 3

How did CC1CC(C)CN(C(=O)c2cc3c(=O)n4ccccc4nc3s2)C1 (stereo not given) do in these assays?
Mtb BioA inh: 0; GDH-TPI counter-1: 8; Mtb FBA inh: 53*; Mtb hypoxia inh: 16; Mtb FBA inh conf: active; GDH-TPI counter-2: active

How did COc1cc(C2Nc3ccccc3C(=O)N2c2ccc(Cl)cc2)c(Cl)cc1OCC(=O)O (stereo not given) do in these assays?
Mtb BioA inh: 1; FadD28 binding: -3; GDH-TPI counter-1: 0; Mtb FBA inh: 70*; Mtb hypoxia inh: -3; Mtb FBA inh conf: 115*; GDH-TPI counter-2: 83*

How did O=C(O)C1=CCC(c2ccc(Cl)cc2)N(S(=O)(=O)c2ccc(Cl)cc2)C1c1ccc(F)cc1 (stereo not given) do in these assays?
Mtb hypoxia inh: 14

What do the screens show for `O=S(=O)(c1ccc2ccccc2c1)N1C=CC(C(F)(F)F)=NCC1`?
Mtb BioA inh: -3; FadD28 binding: -1; GDH-TPI counter-1: 10; Mtb FBA inh: 86*; Mtb FBA inh conf: -9; GDH-TPI counter-2: -5

How did ON=C1CCCCc2sccc21 do in these assays?
Mtb hypoxia inh: -3

Results for Cc1cc2nc(CO)[nH]c2cc1C ?
Mtb BioA inh: -1; FadD28 binding: -1; GDH-TPI counter-1: 3; Mtb FBA inh: 5; Mtb hypoxia inh: 13

How did O=C(/C=C/c1ccc(OC(F)F)cc1)Nc1cccc(S(=O)(=O)NC2=NCCCCC2)c1 do in these assays?
Mtb BioA inh: 0; FadD28 binding: -8; GDH-TPI counter-1: 1; Mtb FBA inh: -1; Mtb hypoxia inh: 3

What do the screens show for `COCC#Cc1cnc2c(c1)C(=O)N([C@H](C)CO)C[C@@H](C)[C@@H](CN(C)Cc1ccc(F)cc1)O2`?
Mtb BioA inh: 1

What do the screens show for `COc1ccc(CCNC(=O)c2ccc3c(c2)N(Cc2ccccc2)CCS3)cc1OC`?
FadD28 binding: -3; GDH-TPI counter-1: 10; Mtb FBA inh: 64*; Mtb hypoxia inh: 11; Mtb FBA inh conf: 100*; GDH-TPI counter-2: 83*

Results for CCNc1oc(/C=C/c2ccc(OCC)cc2)nc1C#N ?
Mtb BioA inh: 0; FadD28 binding: 0; GDH-TPI counter-1: 17; Mtb FBA inh: 29*; Mtb hypoxia inh: 3; Mtb FBA inh conf: 86*; GDH-TPI counter-2: 71*

How did C=CCOc1ccc(/C=C/C(=O)Nc2ccc(C(=O)NC)cc2)cc1 do in these assays?
Mtb BioA inh: -2; FadD28 binding: -2; GDH-TPI counter-1: 23; Mtb FBA inh: 45*; Mtb hypoxia inh: -6; Mtb FBA inh conf: 44*; GDH-TPI counter-2: 37*

How did COCCNc1oc(-c2ccccc2Cl)nc1C#N do in these assays?
Mtb BioA inh: 1; FadD28 binding: -3; GDH-TPI counter-1: 15; Mtb FBA inh: 9; Mtb hypoxia inh: 7

How did CC[n+]1c(/C=C/N(C)c2ccccc2)sc2ccc(Cl)cc21 do in these assays?
Mtb BioA inh: 5; FadD28 binding: -2; GDH-TPI counter-1: 5; Mtb FBA inh: -1; Mtb hypoxia inh: 3

What do the screens show for `Cc1ccccc1-c1ccc([C@H]2[C@H]3CN(C(=O)NC4CCCC4)CCCCN3[C@H]2CO)cc1`?
Mtb BioA inh: -1

Assay outcomes: PubChem, several laboratories
